Measurements reported in PubChem BioAssay (NCI).
About 83,000 compounds went through this panel and 20% of them were active in at least one assay; those are over-represented in the sample as a whole.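 Interpretation: 100, growth as untreated; towards 0, rising growth inhibition; 0, no net growth; 0 to -100, cell death. Compounds scoring below 10 were considered active.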 Unmarked numbers belong to inactive results. Activity calls are given as the source filed them.

What was measured:
Experiment in all cases: NCI-60 one-dose screen, 48 h (100 = growth as untreated, 0 = no growth, -100 = all killed)
SK-MEL-2 melanoma = details: 10 µM
SN12C renal = details: 10 µM
UO-31 renal = details: 10 µM
TK-10 renal = details: 10 µM unless noted
ACHN renal = details: 10 µM
CAKI-1 renal = details: 10 µM
A498 renal = details: 10 µM
CCRF-CEM leukemia = details: 10 µM
MOLT-4 leukemia = details: 10 µM

| Compound | growth (SK-MEL-2 melanoma) | growth (SN12C renal) | growth (UO-31 renal) | growth (TK-10 renal) | growth (ACHN renal) | growth (CAKI-1 renal) | growth (A498 renal) | growth (CCRF-CEM leukemia) | growth (MOLT-4 leukemia) |
| --- | --- | --- | --- | --- | --- | --- | --- | --- | --- |
| CCOC(=O)c1ccc(NC(=S)P(=O)(c2ccccc2)c2ccccc2)cc1 | 119% | 103% | 92.9% | 123% | 102% | 86.3% | 86.3% | 69.8% | 52.6% |
| NCCCN | 122% | 101% | 92.6% | 107% | 103% | 98.3% | 114% | 101% | 112% |
| CCCCCCCCCCC1CO1 (centres undefined) | 118% | 102% | 82.2% | 112% | 109% | 104% | 108% | 97.2% | 105% |
| C=CC(O)CCC (centres undefined) | 122% | 99.5% | 89.9% | 102% | 98.5% | 92.1% | 108% | 98.4% | 110% |
| O=C(O)CCC(NC(=O)OCc1ccccc1)C(=O)O (centres undefined) | 105% | 100% | 94.9% | 93.1% | 111% | 101% | 106% | 101% | 105% |
| C=CCCCCCCCCCOC(C)=O | 98.5% | 98.8% | 92.4% | 91.5% | 110% | 104% | 111% | 101% | 103% |
| CCN1C(=O)/C(=C/C=C/N(C)c2ccccc2)SC1=S | 82.5% | 94.4% | 94.2% | 85.6% | 75.7% | 91.6% | 92.8% | 92% | 89% |
| COc1cc2nn(-c3ccccc3N)nc2cc1OC | 106% | 106% | 87.6% | 109% | 109% | 85.6% | 82.3% | 101% | 98.9% |
| O=C(O)CCCC(=O)O | 106% | 102% | 87% | 120% | 103% | 105% | 109% | 101% | 103% |
| COc1cc(CCN=Cc2ccccc2O)c([N+](=O)[O-])cc1OC | 102% | 103% | 79.3% | 96.9% | 96.7% | 86.6% | 119% |  | 96.1% |
| Cc1ccc(S(=O)(=O)O)c(C)c1 | 112% | 103% | 73.6% | 101% | 103% | 96.3% | 94.1% | 100% | 98.6% |
| CC(=O)NCc1cc(C)c(C)cc1C | 98% | 103% | 83.6% | 92.6% | 104% | 98.8% | 118% |  | 96.2% |
| CC(C)CCCC(=O)O | 102% | 106% | 95.4% | 105% | 104% | 105% | 86.8% | 101% | 119% |
| C=C[Si](OC(C)=O)(OC(C)=O)OC(C)=O | 109% | 110% | 79.3% | 105% | 97.3% | 96.4% | 94.2% | 88% | 98.3% |
| O=C(O)/C=C/c1ccc2c(c1)CCC2 | 110% | 95.4% | 99.7% | 107% | 107% | 94.5% | 111% | 83.5% | 97.1% |
| CC(=Nc1ccccc1)C1=C(O)C(Cc2cccc(F)c2)NC1=O (centres undefined) | 13.1% | 29.7% | 35.9% | 44.4% | 26.4% | 37.2% | 0.117% (active) | 6.2% (active) | -12.4% (active) |
| COC(=O)c1ccccc1N(C)C | 99.4% | 103% | 87.5% | 94.8% | 113% | 96.2% | 79.6% | 95.5% | 90.1% |

| Compound | growth (SK-MEL-2 melanoma) | growth (SN12C renal) | growth (UO-31 renal) | growth (TK-10 renal) | growth (ACHN renal) | growth (CAKI-1 renal) | growth (A498 renal) | growth (CCRF-CEM leukemia) | growth (MOLT-4 leukemia) |
| --- | --- | --- | --- | --- | --- | --- | --- | --- | --- |
| CCCCCCCCO | 117% | 97.5% | 111% | 110% | 105% | 103% | 108% | 108% | 97.4% |
| O=C(/C(=N/O)c1ccccc1)c1ccccc1 | 121% | 94.6% | 87.9% | 108% | 106% | 100% | 91.5% | 97.9% | 123% |
| CC1CCCCN1C(=S)Nc1ccc(S(=O)(=O)N2CCCCC2)cc1 (centres undefined) | 107% | 109% | 89.4% | 107% | 99.8% | 75.8% | 70.9% | 75.9% | 104% |
| Cc1ccc(CCCC(=O)O)c(C)c1 | 91.1% | 97.9% | 90.9% | 95% | 98.3% | 99.7% | 101% |  | 98.7% |
| CCCCCCCO | 134% | 99.4% | 82.1% | 117% | 92.5% | 110% | 105% | 103% | 96.4% |
| Cc1ccc(C(O)C2CC2)cc1 (centres undefined) | 104% | 102% | 88.5% | 116% | 104% | 91.9% | 87.5% | 91.7% | 100% |
| O=C(O)CSCSCC(=O)O | 94.8% | 104% | 92.3% | 93.6% | 101% | 96.9% | 80.4% |  | 101% |
| CC(C)=CC(=O)OC(=O)C=C(C)C | 108% | 100% | 94.5% | 102% | 105% | 108% | 124% |  | 101% |
| O=C(Nc1ccccc1C(=O)NCC1CC1)c1cccs1 | 113% | 100% | 89.4% | 114% | 103% | 82.7% | 106% |  | 111% |
| C#CC(C(C)C)N(CCO)CCCC (centres undefined) | 111% | 102% | 96.8% | 107% | 100% | 102% | 88.8% | 95.6% | 107% |
| CC1CC(O)C2C3(C)CCCC2(COC3=O)C12CCC1(CCOC1=O)O2 (centres undefined) | 117% | 113% | 93.3% | 114% | 108% | 94.7% | 71% | 104% | 114% |
| CC(C)(C)n1nc(C2CC2)c(Br)c1NC(=O)c1ccccc1F | 103% | 102% | 91.5% | 103% | 101% | 80.8% | 101% |  | 93.3% |
| O=[N+]([O-])c1ccc(/C=C/C=C/c2ccccc2)c(Cl)c1 | 94.3% | 98.3% | 92.8% | 121% | 100% | 95% | 88.9% | 90.7% | 86.4% |
| O=C(c1ccc(O)cc1)c1ccc(O)cc1 | 101% | 109% | 85% | 95% | 107% | 110% | 73.9% | 106% | 102% |
| O=C(NCc1ccco1)Nc1c(Cl)cc(Cl)cc1Cl | 75.5% | 96.9% | 84% | 105% | 97.2% | 89.1% | 99.5% |  | 108% |
| COc1ccc(-c2cc3c(nn2)-c2ccccc2C3=O)cc1 | 65.5% | 72.7% | 89.7% | 32.1% | 73.5% | 28.9% | 102% | 28.6% | 57.1% |
